Holding throughout (format): functional
Assay [1] has as its target Solute carrier family 2, facilitated glucose transporter member 1 (Homo sapiens) (UniProt P11166). Kind of assay: ST_JUDE_LEISH: Cytotoxicity at 2uM final concentration against transgenic Leishmania Mexicana promastigotes LmGLUT1 that are glucose transport deficient and complemented with the human glucose transporter GLUT1. Activity is measured by DNA content using SYBR green in vitro.

Assay [2] deals with Hexose transporter 1 (Plasmodium falciparum) (UniProt O97467). Nature of the assay: ST_JUDE_LEISH: Cytotoxicity at 2uM final concentration against transgenic Leishmania Mexicana promastigotes LmPfHT that are glucose transport deficient and complemented with the Plasmodium falciparum hexose transporter. Activity is measured by DNA content using SYBR green in vitro.
For assay [3], the target named is Glucose transporter (Leishmania mexicana) (UniProt O61059). Kind of assay: ST_JUDE_LEISH: Cytotoxicity at 2uM final concentration against transgenic Leishmania Mexicana promastigotes LmGT2 that are glucose transport deficient and complemented with the L. Mexicana glucose transporter 2. Activity is measured by DNA content using SYBR green in vitro.

The inhibition is the relative decrease from the control value, in per cent.

Solute carrier family 2, facilitated glucose transporter member 1 (Homo sapiens), sequence (P11166 whole entry): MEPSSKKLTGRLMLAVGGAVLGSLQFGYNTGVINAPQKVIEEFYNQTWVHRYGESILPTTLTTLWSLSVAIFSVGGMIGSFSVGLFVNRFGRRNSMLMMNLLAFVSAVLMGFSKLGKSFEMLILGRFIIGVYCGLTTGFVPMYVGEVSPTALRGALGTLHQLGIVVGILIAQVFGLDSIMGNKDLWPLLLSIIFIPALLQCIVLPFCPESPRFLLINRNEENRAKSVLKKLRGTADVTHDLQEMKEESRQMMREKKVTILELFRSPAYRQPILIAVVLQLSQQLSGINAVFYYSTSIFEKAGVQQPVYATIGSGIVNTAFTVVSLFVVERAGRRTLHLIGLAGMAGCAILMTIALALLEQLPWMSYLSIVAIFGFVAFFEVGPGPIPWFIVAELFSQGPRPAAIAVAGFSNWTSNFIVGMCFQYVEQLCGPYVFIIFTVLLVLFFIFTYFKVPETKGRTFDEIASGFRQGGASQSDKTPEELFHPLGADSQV

With `CCOc1cc(C)ccc1C1CCN(CCCCNC(=O)c2ccc(NC(=O)c3cc(Cl)cc(Cl)c3)cc2)CC1`, the inhibition was 2.78% in assay [1], 0.36% in assay [2] and 1.02% in assay [3].

On to `COc1ccc(-c2ccc3c(-c4cccc(S(C)(=O)=O)c4)cnc(N)c3c2)cc1`, for which the values for the inhibition in assay [1], in assay [2] and in assay [3] were 0.83%, 1% and 0.45%, respectively.

With `CN(C)C(=O)C(CC(=O)NCc1ccccc1Cl)N(C)C.CN(C)C(=O)CC(C(=O)NCc1ccccc1Cl)N(C)C` (stereo not given), the inhibition in assay [1] worked out at 3.97%; in assay [2] it was 4.82%; in assay [3], 4.89%.

`O=C(CCc1cccc(O)c1)NCC(NCCCNc1cc(=O)c2ccccc2[nH]1)c1cc(Br)cc(Br)c1` (stereo not given): the results for the inhibition in assay [1], in assay [2] and in assay [3] were 8.91%, 5.63% and 6.84%, respectively.

Regarding `CC(CN1CCN(C)CC1)C(=O)Nc1ccc(-c2ccc(-c3nc4ccccc4[nH]3)cc2)cc1` (stereo not given), the inhibition in assay [1] was 0.19%; in assay [2], 3.04%; in assay [3], 1.16%.

On to `Cc1cc(O)c(-c2ccc(Sc3ccc(Cl)cc3)cc2)c(C)n1`, for which the results for the inhibition in assay [1], in assay [2] and in assay [3] were -0.64%, 3.32% and -4.88%, respectively.

Turning to `CCc1cn2c3c(cc(C(=O)N[C@@H](Cc4cccc(Cl)c4)[C@H](O)CNC4CCCCC4)cc13)N(C)S(=O)(=O)CC2`, the inhibition is -0.29% in assay [1], 1.09% in assay [2] and -0.36% in assay [3].

As to `Cc1c2c(nn1-c1ccccc1)C(c1ccccc1)N(c1ccccc1)C2=O` (stereo not given), the results for the inhibition in assay [1], in assay [2] and in assay [3] were -0.43%, 0.43% and 0.75%, respectively.

On to `CC(C)CNCc1cccc(-c2cccc(CN(CCCN3CCN(C)CC3)C(=O)CCC3CCCC3)c2)c1`, for which the inhibition in assay [1] was found to be 4.42%; in assay [2], 3.07%; in assay [3], 4.38%.

As to `Cc1nc(-c2nc(NCc3ccccn3)ncc2-c2ccsc2)sc1C`, the inhibition in assay [1] worked out at 6.64%; in assay [2], 5.22%; in assay [3], 5.82%.

As for `CN/C(=C\[N+](=O)[O-])NCCSCc1cc(C)c(CN(C)C)s1`, the inhibition in assay [1] came out at 5.43%; in assay [2] it was 5.21%; in assay [3], 5.98%.

In the case of `CCCNC(=O)c1ccnc(-c2ccc(CNC3Cc4ccccc4C3)cc2)c1`, the values for the inhibition in assay [1], in assay [2] and in assay [3] were 1.45%, 1.35% and -0.22%, respectively.

On to `COc1cc(CNC[C@@H](O)[C@H](Cc2ccccc2)NC(=O)c2cc(C3CCCC3)cc(N3CCCC3=O)c2)cc(OC)c1`, for which the inhibition is 2.44% in assay [1], 5.82% in assay [2] and -1.06% in assay [3].

With `CN1CCN(c2ccnc3cc4ccccc4cc23)CC1`, the inhibition in assay [1] is -3.09%; in assay [2], -3.08%; in assay [3], -0.9%.

As for `CN(CCN1CCC(c2c[nH]c3ccccc23)CC1)C(=O)OCCCCCNC(=O)/C=C/c1ccc(Cl)c(Cl)c1`, the inhibition in assay [1] stood at 9.15%; in assay [2], 10.3%; in assay [3] it was 8.82%.

For the molecule `OC(CNCc1ccccc1Oc1ccccc1)c1cccc(C(F)(F)F)c1` (stereo not given), the inhibition was 3.95% in assay [1], 2.2% in assay [2] and 0.07% in assay [3].

`O=[N+]([O-])c1cccc(-c2ccc(C=NNc3cc(N4CCCC4)nc(N4CCCC4)n3)o2)c1`: the inhibition in assay [1] was determined as 3.39%; in assay [2], 3.17%; in assay [3] it was 3.82%.

Take `O=S(=O)(Nc1ccc2nccc(N3CCNCC3)c2c1)c1ccc(-c2ccccc2)cc1`: the figures for the inhibition in assay [1], in assay [2] and in assay [3] were 0.86%, 1.12% and 0.59%, respectively.

In the case of `O=C(Nc1nc2cc(S(=O)(=O)NCc3ccc(Cl)c(Cl)c3)ccc2n1CCCn1ccnc1)c1ccc(Cl)cc1`, the inhibition in assay [1] came out at 6.51%; in assay [2] it was 4.45%; in assay [3], 4.53%.

As to `COc1ccc(CNC2CCN(C)CC2)cc1-c1ccc(S(=O)(=O)NCC2CCCO2)s1` (stereo not given), the values for the inhibition in assay [1], in assay [2] and in assay [3] were 3.99%, 4.98% and 5.52%, respectively.

Regarding `COc1cc2ncnc(Nc3ccc(OCc4ccccc4Br)c(Cl)c3)c2cc1OC`, the inhibition in assay [1] was -3.06%; in assay [2] it was 1.28%; in assay [3], 6.38%.

In the case of `COc1ccccc1N1CCN(C(C(=O)NCc2ccc(C)cc2)c2ccc(C)cc2)CC1` (stereo not given), the inhibition was -0.68% in assay [1], -0.64% in assay [2] and -2.75% in assay [3].

Turning to `COc1ccc(C2CCN(CCCCNC(=O)c3ccc(NC(=O)c4ccc(Cl)cc4)cc3)CC2)c(OC)c1`, the inhibition in assay [1] came out at 6.64%; in assay [2], 5.21%; in assay [3] it was 3.22%.

Consider `CC(C)C[C@@H]1C(=O)N[C@H](C2Cc3ccccc3C2)C(=O)N1[C@@H](C(=O)O)c1ccc(F)cc1F`, for which the inhibition in assay [1] is 1.91%; in assay [2], 2.13%; in assay [3], 0.39%.

Take `COc1ccc(Cn2c(Nc3cccc(C(F)(F)F)c3)nc3cc(C(=O)NC(C)C)cnc32)cc1Cl`: the inhibition in assay [1] was determined as 10.3%; in assay [2], 9.69%; in assay [3] it was 10.9%.

Consider `Cc1ccc(CNc2cc(C(F)(F)F)nc(-c3ccc(S(C)(=O)=O)cc3)n2)cc1`, for which the figures for the inhibition in assay [1], in assay [2] and in assay [3] were 9.86%, 11.2% and 9.59%, respectively.

Turning to `COc1cc(CCOc2c(C)nc(N)nc2N)cc(OC)c1OC`, the inhibition in assay [1] is -0.69%; in assay [2] it was 0.7%; in assay [3] it was -0.41%.

Consider `COc1cc2c(cc1OCCN1CCC(N3CCCC3)CC1)N(C(=O)/C=C/c1ccccc1Cl)CC2`, for which the results for the inhibition in assay [1], in assay [2] and in assay [3] were 1.15%, 2.02% and 2.99%, respectively.

In the case of `CCOc1cc(C)ccc1NC1CCN(CCCCNC(=O)c2ccc(NC(=O)c3ccc(Cl)cc3)cc2)CC1`, the inhibition in assay [1] is -0.53%; in assay [2] it was 1.56%; in assay [3] it was 1.89%.

Turning to `O=C(NCCN1CCCC1)c1cccc(-c2ccc(-c3nc4cc(C(F)(F)F)ccc4[nH]3)cc2)c1`, the results for the inhibition in assay [1], in assay [2] and in assay [3] were 1.29%, 0.34% and 0.32%, respectively.

As to `COc1cc2nc(C)nc(Nc3ccc4c(ccn4Cc4ccccc4)c3)c2cc1OC`, the values for the inhibition in assay [1], in assay [2] and in assay [3] were 5.04%, 5.91% and 5.53%, respectively.

As for `CCOc1ccc(S(=O)(=O)N(C)c2ccc(OCC(=O)Nc3nccs3)cc2)cc1`, the inhibition came out at 5.83% in assay [1], 0.61% in assay [2] and 1.43% in assay [3].

As to `Nc1nc(N)c2c(CCc3ccc4ccccc4c3)cccc2n1`, the inhibition is 3.27% in assay [1], 1.63% in assay [2] and -1.66% in assay [3].

As to `Cc1cc(NC(=O)NCCN2CCC(NS(=O)(=O)c3cccc(Br)c3)C2)c2ccccc2n1` (stereo not given), the inhibition in assay [1] came to 1.93%; in assay [2], 0.98%; in assay [3], 0.42%.

As for `COc1ccc(NC(=O)N2CCc3ccc(OCCN(C(C)C)C(C)C)cc32)cc1C(F)(F)F`, the inhibition is 7.93% in assay [1], 7.33% in assay [2] and 5.73% in assay [3].

For the origin of these results see ChEMBL document CHEMBL3433997, “St. Jude Leishmania screening dataset” (2016).
